Assay [1] deals with Calcium and integrin-binding protein 1 (Homo sapiens) (UniProt Q99828). The experiment in a line: Primary qHTS for Identification of Calcium Integrin Binding Protein 1 (CIB1) Competitor (AID 1508620).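 Further: GST tagged CIB1 binding a fluorescein labelled alphaIIb integrin peptide tracer; top concentration of the series differs between compounds; on the % scale 0 is the no-effect control and ±100 the full control effect.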 The settings on record: CIB1-GST / FITC-alphaIIb peptide fluorescence polarization; series mostly up to 57.7 µM. An outline of the steps: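 Fluorescence polarization competition: CIB1-GST (1 uM final) preincubated with compound 15 min at room temperature, then FITC-labeled alphaIIb peptide (100 nM final) added for another 15 min. Polarization read at Ex 480/Em 540.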

Assay [2] is described as follows: Primary qHTS for inhibitors of nuclear receptor binding SET domain protein 2 (NSD2) in an isogenic RCH-ACV NSD2 p.E1099K mutant (9B) (AID 1645876). Further: nearly all actives have a fitted effect of over 70% in size. Further: potency means the concentration at half of the fitted maximal effect. On activity change, negative = viability loss: on the % scale 0 is the no-effect control and ±100 the full control effect. The conditions noted are these: RCH-ACV NSD2 E1099K (9B) viability, CellTiter-Glo, 72 h; series mostly up to 44.9 µM. On the technique in general: Quantitative high-throughput screening tests each substance at several concentrations.

Assay [3] can be described thus: Primary qHTS for inhibitors of nuclear receptor binding SET domain protein 2 (NSD2) in an RCH-ACV wild type WT cells (2C) (AID 1645877). Further: nearly all actives have a fitted effect of over 70% in size. Further: potency means the concentration at half of the fitted maximal effect. On activity change, negative = cell killing: on the % scale 0 is the no-effect control and ±100 the full control effect. The conditions noted are these: RCH-ACV (leukaemia line) NSD2 WT (2C) viability, CellTiter-Glo, 72 h; series mostly up to 44.9 µM.
Assay [4] deals with Catechol O-methyltransferase (Homo sapiens) (UniProt P21964). In words: Confirmatory Screen for Target Class Profiling of Small Molecule Inhibitors of Methyltransferases (AID 1745852). On activity change, negative = inhibition: on the % scale 0 is the no-effect control and ±100 the full control effect. The conditions noted are these: MTase-Glo luminescence, SAH detection, recombinant enzyme; measured here: COMT max response; stronger effect = lower value.
The target in assay [5] is Guanidinoacetate N-methyltransferase (Homo sapiens) (UniProt Q14353). The assay is described as above. The conditions noted are these: MTase-Glo luminescence, SAH detection, recombinant enzyme; activity change, negative = inhibition: at 57.3 µM (top of the series) unless noted.
Assay [6] deals with Nicotinamide N-methyltransferase (Homo sapiens) (UniProt P40261). Described as above. The settings on record: MTase-Glo luminescence, SAH detection, recombinant enzyme; measured here: NNMT max response; stronger effect = lower value.
For assay [7], the target named is Phenylethanolamine N-methyltransferase (Homo sapiens) (UniProt P11086). Described as above. The conditions noted are these: MTase-Glo luminescence, SAH detection, recombinant enzyme; measured here: PNMT max response; stronger effect = lower value.

Results filed as inconclusive are left out. Activity calls are given as the source filed them. The call rests on the fitted dose curve; in most records, active means well fitted curve in the direction sought with a large enough effect; inconclusive means small, poorly fitted or top-dose-only effect, or another doubt; inactive means no such curve, though single readings can be large; an effect the other way counts as inactive or inconclusive.

Phenylethanolamine N-methyltransferase (Homo sapiens), sequence (P11086 whole entry, looked up): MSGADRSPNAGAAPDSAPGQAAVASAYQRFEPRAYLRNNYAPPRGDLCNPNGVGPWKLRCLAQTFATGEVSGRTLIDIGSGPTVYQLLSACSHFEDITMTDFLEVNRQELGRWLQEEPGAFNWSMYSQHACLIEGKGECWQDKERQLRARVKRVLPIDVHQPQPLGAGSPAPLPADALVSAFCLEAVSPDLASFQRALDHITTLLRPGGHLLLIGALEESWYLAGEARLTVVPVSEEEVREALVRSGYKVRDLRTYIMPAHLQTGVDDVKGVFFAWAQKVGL
Calcium and integrin-binding protein 1 (Homo sapiens), sequence (Q99828 whole entry, looked up): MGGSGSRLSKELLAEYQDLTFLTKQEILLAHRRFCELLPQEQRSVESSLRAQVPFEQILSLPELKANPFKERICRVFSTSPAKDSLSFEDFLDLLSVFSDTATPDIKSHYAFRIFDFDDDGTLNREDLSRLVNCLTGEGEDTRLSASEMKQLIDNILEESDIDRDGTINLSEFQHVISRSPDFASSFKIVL
Nicotinamide N-methyltransferase (Homo sapiens), sequence (P40261 whole entry, looked up): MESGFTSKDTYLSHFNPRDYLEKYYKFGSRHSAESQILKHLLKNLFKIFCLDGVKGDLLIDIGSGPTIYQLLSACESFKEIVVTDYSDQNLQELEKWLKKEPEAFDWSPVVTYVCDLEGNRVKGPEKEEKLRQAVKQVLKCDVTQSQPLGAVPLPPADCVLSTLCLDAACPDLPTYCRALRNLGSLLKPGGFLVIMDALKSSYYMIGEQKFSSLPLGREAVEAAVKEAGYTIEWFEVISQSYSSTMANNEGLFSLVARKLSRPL
Catechol O-methyltransferase (Homo sapiens), sequence (P21964 whole entry, looked up): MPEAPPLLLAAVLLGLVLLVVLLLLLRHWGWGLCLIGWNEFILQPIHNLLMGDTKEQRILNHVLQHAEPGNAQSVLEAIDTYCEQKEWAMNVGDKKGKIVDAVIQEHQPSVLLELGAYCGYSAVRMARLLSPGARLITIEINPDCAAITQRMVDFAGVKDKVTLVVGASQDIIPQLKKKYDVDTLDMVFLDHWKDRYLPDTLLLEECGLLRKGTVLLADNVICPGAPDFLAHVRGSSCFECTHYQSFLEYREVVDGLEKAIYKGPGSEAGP

As for `O=c1[nH]ccc2nc(-c3ccc(CN4CCC(c5nc(-c6ccccn6)n[nH]5)CC4)cc3)c(-c3ccccc3)cc12`, the Potency entry in assay [1] is “inactive”. For the same compound, the Potency in assay [2] is 32.5 nM (active); in assay [3], 81.7 nM (active). The activity in assay [4] was -10.1%; in assay [6], -47.8%; in assay [7], -18%. In addition, in assay [5], the activity change, negative = inhibition was -7.59%.

With `OC[C@H]1O[C@@H](OCCc2ccccc2)[C@H](O[C@@H]2OC[C@@H](O)[C@H](O)[C@H]2O)[C@@H](O)[C@@H]1O`, the Potency result in assay [1], in assay [2] and in assay [3] was “inactive” each time. Moreover, the activity in assay [4] was -76.4%; in assay [6] it was 3.88%; in assay [7] it was -1.31%. In addition, the activity change, negative = inhibition in assay [5] was determined as 0% [at 29.8 µM].

In the case of `COc1cc(/C=C/C(=O)OC[C@H]2O[C@@H](OC3OC=C(C(=O)O)C4C(O)CC(C)(O)C34)[C@H](O)[C@@H](O)[C@@H]2O)cc(OC)c1O` (stereo partly drawn), the Potency entry in assay [1], in assay [2] and in assay [3] was “inactive” each time. The values for the activity in assay [4], in assay [6] and in assay [7] were -54.7%, 0.931% and -3.81%, respectively. Besides, the activity change, negative = inhibition in assay [5] was -2.09% [at 19.1 µM].

Regarding `O=C(/C=C/c1ccc(O)cc1)OC[C@@]1(O)C=C[C@@H]2C(C(=O)O)=CO[C@@H](O[C@@H]3O[C@H](CO)[C@@H](O)[C@H](O)[C@H]3O)[C@@H]21`, the Potency entry in assay [1], in assay [2] and in assay [3] was “inactive” each time. Also, the activity in assay [4] is -58.3%; in assay [6] it was -1.35%; in assay [7] it was 0.204%. For the same compound, in assay [5], the activity change, negative = inhibition is 0.0203% [at 29.8 µM].

For `CC(C)C1NC(=O)C2CCCN2C1=O` (stereo not drawn), the Potency entry in assay [1], in assay [2] and in assay [3] was “inactive” in each case.

For `CC1=C2CC3C(CCC3(C)O)C(C)(O)CC2OC1=O` (stereo not drawn), the Potency entry in assay [1], in assay [2] and in assay [3] was “inactive” throughout. Also, the results for the activity in assay [4], in assay [6] and in assay [7] were -78.6%, 0% and 0%, respectively. Further, the activity change, negative = inhibition in assay [5] was found to be 0%.

For the compound `CC(C)(O)C1CC=C(C(=O)OC[C@H]2O[C@@H](Oc3cc(C(=O)O)cc(O)c3O)[C@H](O)[C@@H](O)[C@@H]2O)CC1` (stereo partly drawn), the Potency entry in assay [1], in assay [2] and in assay [3] was “inactive” in each case. The activity is -82.4% in assay [4], -6.11% in assay [6] and -6.07% in assay [7]. For the same compound, the activity change, negative = inhibition in assay [5] was -6.92% [at 29.8 µM].

Take `C[C@]1(C2CCCC2)Cc2cc(OCC(=O)O)c(Cl)c(Cl)c2C1=O`: the Potency entry in assay [1], in assay [2] and in assay [3] was “inactive” in each case. Moreover, the values for the activity in assay [4], in assay [6] and in assay [7] were -5.66%, -48.2% and -6.93%, respectively. Further, the activity change, negative = inhibition in assay [5] was -6.29%.

Turning to `CC1(C)COC(=O)[C@@H]1O[C@@H]1O[C@H](CO)[C@@H](O)[C@H](O)[C@H]1O`, the Potency entry in assay [1], in assay [2] and in assay [3] was “inactive” in each case.

Turning to `CC(C)(O)C1CC=C(C(=O)OC[C@H]2O[C@@H](OC(=O)C3=CCC(C(C)(C)O)CC3)[C@H](O)[C@@H](O)[C@@H]2O)CC1` (stereo partly drawn), the Potency result in assay [1], in assay [2] and in assay [3] was “inactive” each time. The activity is -62.1% in assay [4], -5.04% in assay [6] and -5.85% in assay [7]. For the same compound, the activity change, negative = inhibition in assay [5] is -9.84% [at 29.8 µM].

In the case of `CC(C)=C1CC2C(CCC2(C)O)C(C)(O)CC1=O` (stereo not drawn), the Potency result in assay [1], in assay [2] and in assay [3] was “inactive” each time. Further, the results for the activity in assay [4], in assay [6] and in assay [7] were -78.9%, 3.19% and 3.52%, respectively. Moreover, in assay [5], the activity change, negative = inhibition was 0%.

Turning to `C[C@@H]1CC[C@]2(C(=O)O[C@@H]3O[C@H](CO[C@@H]4O[C@H](CO)[C@@H](O)[C@H](O)[C@H]4O)[C@@H](O)[C@H](O)[C@H]3O)CC[C@]3(C)C(=CCC4[C@@]5(C)CC[C@H](O)[C@](C)(C(=O)O)C5CC[C@]43C)[C@@H]2[C@]1(C)O` (stereo partly drawn), the Potency entry in assay [1] is “inactive”. Moreover, the activity change, negative = viability loss in assay [2] is -2.63% [at 9.23 µM] (inactive). Besides, in assay [3], the activity change, negative = cell killing was -8.35% [at 9.23 µM] (inactive).

With `C=C1CCC2C(C)(C)CCC[C@]2(C)[C@H]1CC/C(C)=C/C(=O)O` (stereo partly drawn), the Potency result in assay [1], in assay [2] and in assay [3] was “inactive” each time.

For the compound `O=C(O)CC(CCc1ccccc1)OC1OC(CO)C(O)C(O)C1O` (stereo not drawn), the Potency result in assay [1], in assay [2] and in assay [3] was “inactive” in each case. The values for the activity in assay [4], in assay [6] and in assay [7] were -76.5%, -1.93% and -2.51%, respectively. For the same compound, the activity change, negative = inhibition in assay [5] is -3.69%.

As for `COC(=O)[C@]1(C)CCC[C@@]2(C)C(=O)CC[C@H]3C(=O)C=C(CC[C@@H]21)C3O` (stereo partly drawn), the Potency entry in assay [1], in assay [2] and in assay [3] was “inactive” each time.

On to `CC1CC(=O)C2=C(O1)OC1(C)CCC3C(C)(C)C4OC4C(=O)C3(C)C1C2` (stereo not drawn), for which the Potency entry in assay [1], in assay [2] and in assay [3] was “inactive” each time. In addition, the results for the activity in assay [4], in assay [6] and in assay [7] were -27.1%, -84.6% and -2.49%, respectively. Besides, the activity change, negative = inhibition in assay [5] turned out to be 0%.

As for `CC1OC(OC2C(OC(=O)[C@]34CCC(C)(C)C[C@H]3C3=CCC5[C@@]6(C)CC[C@H](OC7OC(C(=O)O)C(O)C(O)C7O)C(C)(C)C6CC[C@@]5(C)[C@]3(C)CC4O)OC(CO)C2O)C(O)C(O)C1OC1OCC(O)C(O)C1O` (stereo partly drawn), in assay [1], the Potency entry is “inactive”. In addition, the activity change, negative = viability loss in assay [2] is -7.94% [at 9.23 µM] (inactive). In addition, the activity change, negative = cell killing in assay [3] was -12.2% [at 9.23 µM] (inactive). Moreover, the results for the activity in assay [4], in assay [6] and in assay [7] were -87.7%, -6.05% and -8.02%, respectively. The activity change, negative = inhibition in assay [5] amounted to 0% [at 19.1 µM].

In the case of `C=C1C(=O)O[C@@H]2CC(C)=C([C@@H](C)CCCOC(C)=O)[C@@H](O)[C@H]12`, the Potency result in assay [1], in assay [2] and in assay [3] was “inactive” throughout. The values for the activity in assay [4], in assay [6] and in assay [7] were -78.5%, -0.922% and -2.38%, respectively. Further, the activity change, negative = inhibition in assay [5] is 1.58%.

As to `C[C@@H]1O[C@@H](OC[C@H]2O[C@@H](OCc3ccccc3)[C@H](O)[C@@H](O)[C@@H]2O)[C@H](O)[C@H](O)[C@H]1O`, the Potency result in assay [1], in assay [2] and in assay [3] was “inactive” in each case. Further, the activity was -64.3% in assay [4], -3.31% in assay [6] and -2.48% in assay [7]. Also, the activity change, negative = inhibition in assay [5] was -3.1% [at 29.8 µM].

The record behind these values is PubChem BioAssay (NCATS).
